Measured values taken from PubChem BioAssay (NCATS).
Results filed as inconclusive are left out. Active and inactive are the calls of the source. The call rests on the fitted dose curve; in most records, active means well fitted cell-killing curve with a large enough effect; inconclusive means small, poorly fitted or top-dose-only effect, or effect the other way; inactive means flat fitted curve, though single readings scatter.

Key:
Experiment in all cases: Primary qHTS to identify gynecologic anti-cancer compounds using libraries of approved drugs and bioactive compounds (AID 1345084); further: nearly all actives have a fitted effect of over 55% in size
CASKI = conditions: Gynecologic cancer cell panel viability, ATPlite luminescence, 48 h; series mostly up to 57.5 µM
Outline: (§1)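 Five-point cytotoxicity, 48 h drug exposure at 37 C, 5% CO2, on cells seeded 16 h beforehand. ATP content read by ATPlite luminescence.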

Es-2 = conditions: Gynecologic cancer cell panel viability, ATPlite luminescence, 48 h; series mostly up to 57.5 µM
Outline: as §1

HeLa = conditions: Gynecologic cancer cell panel viability, ATPlite luminescence, 48 h; series mostly up to 57.5 µM
Outline: as §1

Hek293T = conditions: Gynecologic cancer cell panel viability, ATPlite luminescence, 48 h, control line for the selectivity index; series mostly up to 57.5 µM
Outline: as §1

JEG-3 = conditions: Gynecologic cancer cell panel viability, ATPlite luminescence, 48 h; series mostly up to 57.5 µM
Outline: as §1

OV90 = conditions: Gynecologic cancer cell panel viability, ATPlite luminescence, 48 h; series mostly up to 57.5 µM
Outline: as §1

PA-1 = conditions: Gynecologic cancer cell panel viability, ATPlite luminescence, 48 h; series mostly up to 57.5 µM
Outline: as §1

SKOV3 = conditions: Gynecologic cancer cell panel viability, ATPlite luminescence, 48 h; series mostly up to 57.5 µM
Outline: as §1

Tov-21-G = conditions: Gynecologic cancer cell panel viability, ATPlite luminescence, 48 h; series mostly up to 57.5 µM
Outline: as §1

Tov112D = conditions: Gynecologic cancer cell panel viability, ATPlite luminescence, 48 h; series mostly up to 57.5 µM
Outline: as §1
On the % scale 0 is the no-effect control and ±100 the full control effect.

CCN(CC)C(=O)C1CN2CCc3cc(OC)c(OC)cc3C2CC1OC(C)=O (stereo not given)
inactive: Potency (CASKI) | Potency (Es-2) | Potency (HeLa) | Potency (Hek293T) | Potency (JEG-3) | Potency (OV90) | Potency (PA-1) | Potency (SKOV3) | Potency (Tov-21-G) | Potency (Tov112D)

OC[C@]1(O)OC[C@@H](O)[C@H](O)[C@@H]1O
inactive: Potency (CASKI) | Potency (Es-2) | Potency (HeLa) | Potency (Hek293T) | Potency (JEG-3) | Potency (OV90) | Potency (PA-1) | Potency (SKOV3) | Potency (Tov-21-G) | Potency (Tov112D)

O=C(NN1CCCC1)NS(=O)(=O)c1ccc(Cl)cc1
inactive: Potency (CASKI) | Potency (Es-2) | Potency (HeLa) | Potency (Hek293T) | Potency (JEG-3) | Potency (OV90) | Potency (PA-1) | Potency (SKOV3) | Potency (Tov-21-G) | Potency (Tov112D)

CN1Cc2cc(C(=O)N3CCC(C4CCNCC4)CC3)ccc2N[C@@H](CC(=O)O)C1=O
inactive: Potency (CASKI) | Potency (Es-2) | Potency (HeLa) | Potency (Hek293T) | Potency (JEG-3) | Potency (OV90) | Potency (PA-1) | Potency (SKOV3) | Potency (Tov-21-G) | Potency (Tov112D)

COC(=O)c1cc(Cl)ccc1OC
inactive: Potency (CASKI) | Potency (Es-2) | Potency (HeLa) | Potency (Hek293T) | Potency (JEG-3) | Potency (OV90) | Potency (PA-1) | Potency (SKOV3) | Potency (Tov-21-G) | Potency (Tov112D)

N[C@@H](Cn1ccc(=O)c(O)c1)C(=O)O
inactive: activity change, negative = cytotoxicity (CASKI) 1.33% [at 6.55 µM] | activity change, negative = cytotoxicity (Es-2) 4.8% [at 6.55 µM] | activity change, negative = cytotoxicity (HeLa) -0.102% [at 6.55 µM] | activity change, negative = cytotoxicity (Hek293T) -0.477% [at 6.55 µM] | activity change, negative = cytotoxicity (JEG-3) 1.6% [at 6.55 µM] | activity change, negative = cytotoxicity (OV90) 12.3% [at 6.55 µM] | activity change, negative = cytotoxicity (PA-1) 16.1% [at 6.55 µM] | activity change, negative = cytotoxicity (SKOV3) 23.2% [at 6.55 µM] | activity change, negative = cytotoxicity (Tov-21-G) -4.16% [at 6.55 µM] | activity change, negative = cytotoxicity (Tov112D) 12.5% [at 6.55 µM]

CN1CC(=O)N2[C@H](c3ccc4c(c3)OCO4)c3[nH]c4ccccc4c3C[C@@H]2C1=O
inactive: Potency (CASKI) | Potency (Es-2) | Potency (HeLa) | Potency (Hek293T) | Potency (JEG-3) | Potency (OV90) | Potency (PA-1) | Potency (SKOV3) | Potency (Tov-21-G) | Potency (Tov112D)

Cc1ncc(CO)c(CO)c1O
inactive: Potency (CASKI) | Potency (Es-2) | Potency (HeLa) | Potency (Hek293T) | Potency (JEG-3) | Potency (OV90) | Potency (PA-1) | Potency (SKOV3) | Potency (Tov-21-G) | Potency (Tov112D)

COc1cc(C(=O)OC(COCCC(C)C)CN2CCOCC2)cc(OC)c1OC (stereo not given)
inactive: Potency (CASKI) | Potency (Es-2) | Potency (HeLa) | Potency (Hek293T) | Potency (JEG-3) | Potency (OV90) | Potency (PA-1) | Potency (SKOV3) | Potency (Tov-21-G) | Potency (Tov112D)

CNC(=O)c1c(I)c(NC(C)=O)c(I)c(C(=O)O)c1I
inactive: Potency (CASKI) | Potency (Es-2) | Potency (HeLa) | Potency (Hek293T) | Potency (JEG-3) | Potency (OV90) | Potency (PA-1) | Potency (SKOV3) | Potency (Tov-21-G) | Potency (Tov112D)

Cc1onc(-c2ccccc2)c1C(=O)Cl
inactive: Potency (CASKI) | Potency (Es-2) | Potency (HeLa) | Potency (Hek293T) | Potency (JEG-3) | Potency (OV90) | Potency (PA-1) | Potency (SKOV3) | Potency (Tov-21-G) | Potency (Tov112D)

COc1cc2nc(Cl)nc(N)c2cc1OC
inactive: Potency (CASKI) | Potency (Es-2) | Potency (HeLa) | Potency (Hek293T) | Potency (JEG-3) | Potency (OV90) | Potency (PA-1) | Potency (SKOV3) | Potency (Tov-21-G) | Potency (Tov112D)

CC(=O)OC/C=C(C)/C=C/C=C(C)/C=C/C1=C(C)CCCC1(C)C
inactive: Potency (CASKI) | Potency (Es-2) | Potency (HeLa) | Potency (Hek293T) | Potency (JEG-3) | Potency (OV90) | Potency (PA-1) | Potency (SKOV3) | Potency (Tov-21-G) | Potency (Tov112D)

COC(=O)C1=C(C)NC(C)=C(C(=O)OCCc2ccc(N3CCN(C(c4ccccc4)c4ccccc4)CC3)cc2)C1c1cccc([N+](=O)[O-])c1 (stereo not given)
inactive: Potency (CASKI) | Potency (Es-2) | Potency (HeLa) | Potency (Hek293T) | Potency (JEG-3) | Potency (OV90) | Potency (PA-1) | Potency (SKOV3) | Potency (Tov-21-G) | Potency (Tov112D)

CN(C)CCN(Cc1ccsc1)c1ccccn1
inactive: Potency (CASKI) | Potency (Es-2) | Potency (HeLa) | Potency (Hek293T) | Potency (JEG-3) | Potency (OV90) | Potency (PA-1) | Potency (SKOV3) | Potency (Tov-21-G) | Potency (Tov112D)

CCOC(=O)C(O)c1ccccc1 (stereo not given)
inactive: Potency (CASKI) | Potency (Es-2) | Potency (HeLa) | Potency (Hek293T) | Potency (JEG-3) | Potency (OV90) | Potency (PA-1) | Potency (SKOV3) | Potency (Tov-21-G) | Potency (Tov112D)

CC(=O)N1CCN(c2ccc(O)cc2)CC1
inactive: Potency (CASKI) | Potency (Es-2) | Potency (HeLa) | Potency (Hek293T) | Potency (JEG-3) | Potency (OV90) | Potency (PA-1) | Potency (SKOV3) | Potency (Tov-21-G) | Potency (Tov112D)

O=[N+]([O-])c1nccn1CO[C@@H](CO)[C@H](O)CO
inactive: Potency (CASKI) | Potency (Es-2) | Potency (HeLa) | Potency (Hek293T) | Potency (JEG-3) | Potency (OV90) | Potency (PA-1) | Potency (SKOV3) | Potency (Tov-21-G) | Potency (Tov112D)

CCN1CCN(c2cc(-c3ccc(F)cc3)c3c(n2)CCCCCC3)CC1
inactive: Potency (CASKI) | Potency (Es-2) | Potency (HeLa) | Potency (Hek293T) | Potency (JEG-3) | Potency (OV90) | Potency (PA-1) | Potency (SKOV3) | Potency (Tov-21-G) | Potency (Tov112D)

CCOC(=O)NNc1nncc2ccccc12
inactive: Potency (CASKI) | Potency (Es-2) | Potency (HeLa) | Potency (Hek293T) | Potency (JEG-3) | Potency (OV90) | Potency (PA-1) | Potency (SKOV3) | Potency (Tov-21-G) | Potency (Tov112D)

Cc1coc2ccccc2c1=O
inactive: Potency (CASKI) | Potency (Es-2) | Potency (HeLa) | Potency (Hek293T) | Potency (JEG-3) | Potency (OV90) | Potency (PA-1) | Potency (SKOV3) | Potency (Tov-21-G) | Potency (Tov112D)

O=C(C1CCCCC1)N1CC(=O)N2CCCc3ccccc3C2C1 (stereo not given)
inactive: Potency (CASKI) | Potency (Es-2) | Potency (HeLa) | Potency (Hek293T) | Potency (JEG-3) | Potency (OV90) | Potency (PA-1) | Potency (SKOV3) | Potency (Tov-21-G) | Potency (Tov112D)
